Measurements: article PMC3218832

Key:
Assay in all cases: protein binding microarray; high values mean tight binding
Settings in all cases: dsDNA, one strand shown
RELARELA (p65 homodimer) = RELARELA (p65 homodimer) (Homo sapiens, UniProt Q04206 1-307)
p50p50 homodimer = p50p50 homodimer (Homo sapiens, UniProt P19838 7-356)
p52p52 homodimer = molecular target: T1, p52p52 homodimer (Homo sapiens, UniProt Q00653 4-332)
T1 sequence: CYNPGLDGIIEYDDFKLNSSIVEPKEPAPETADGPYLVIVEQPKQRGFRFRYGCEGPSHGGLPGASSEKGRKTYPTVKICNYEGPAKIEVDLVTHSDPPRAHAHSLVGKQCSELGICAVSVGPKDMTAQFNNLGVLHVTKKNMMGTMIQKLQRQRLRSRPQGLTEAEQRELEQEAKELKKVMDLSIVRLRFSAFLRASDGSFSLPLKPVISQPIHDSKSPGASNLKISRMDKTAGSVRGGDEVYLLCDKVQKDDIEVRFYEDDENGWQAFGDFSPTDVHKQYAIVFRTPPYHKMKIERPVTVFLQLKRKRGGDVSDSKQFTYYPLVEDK

[1] = molecular target: RELA (p65) subunit of heterodimer;p50 subunit (Homo sapiens;Homo sapiens, UniProt Q04206;P19838 1-307;7-356)
[2] = molecular target: RELA (p65) subunit of heterodimer;p52 subunit (Homo sapiens;Homo sapiens, UniProt Q04206;Q00653 1-307;4-332)
RELB subunit;p50 subunit = RELB subunit;p50 subunit (Homo sapiens;Homo sapiens, UniProt Q01201;P19838 120-401;7-356)
RELB subunit;p52 subunit = molecular target: T2, RELB subunit;p52 subunit (Homo sapiens;Homo sapiens, UniProt Q01201;Q00653 120-401;4-332)
T2 sequence 1: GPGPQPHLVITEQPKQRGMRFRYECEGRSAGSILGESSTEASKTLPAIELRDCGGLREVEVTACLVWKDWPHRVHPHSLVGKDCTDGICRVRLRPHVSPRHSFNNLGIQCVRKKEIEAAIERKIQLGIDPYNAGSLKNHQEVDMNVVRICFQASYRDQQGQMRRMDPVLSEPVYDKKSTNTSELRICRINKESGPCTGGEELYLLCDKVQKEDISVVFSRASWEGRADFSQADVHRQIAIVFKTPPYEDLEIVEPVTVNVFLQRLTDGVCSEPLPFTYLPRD
T2 sequence 2: T1 sequence

[3] = molecular target: C-Rel subunit;p50 subunit (Homo sapiens;Homo sapiens, UniProt Q04864;P19838 1-285;7-356)
[4] = molecular target: T3, C-Rel subunit;p52 subunit (Homo sapiens;Homo sapiens, UniProt Q04864;Q00653 1-285;4-332)
T3 sequence 1: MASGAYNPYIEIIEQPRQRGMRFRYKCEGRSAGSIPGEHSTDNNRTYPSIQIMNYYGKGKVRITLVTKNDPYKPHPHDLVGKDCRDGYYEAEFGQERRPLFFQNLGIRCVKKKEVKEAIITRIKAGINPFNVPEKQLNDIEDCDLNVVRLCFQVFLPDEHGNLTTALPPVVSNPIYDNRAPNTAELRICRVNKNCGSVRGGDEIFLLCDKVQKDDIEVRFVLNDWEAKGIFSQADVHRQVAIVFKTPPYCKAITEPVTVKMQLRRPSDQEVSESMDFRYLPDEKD
T3 sequence 2: T1 sequence

p50p50 homodimer, sequence (P19838 7-356): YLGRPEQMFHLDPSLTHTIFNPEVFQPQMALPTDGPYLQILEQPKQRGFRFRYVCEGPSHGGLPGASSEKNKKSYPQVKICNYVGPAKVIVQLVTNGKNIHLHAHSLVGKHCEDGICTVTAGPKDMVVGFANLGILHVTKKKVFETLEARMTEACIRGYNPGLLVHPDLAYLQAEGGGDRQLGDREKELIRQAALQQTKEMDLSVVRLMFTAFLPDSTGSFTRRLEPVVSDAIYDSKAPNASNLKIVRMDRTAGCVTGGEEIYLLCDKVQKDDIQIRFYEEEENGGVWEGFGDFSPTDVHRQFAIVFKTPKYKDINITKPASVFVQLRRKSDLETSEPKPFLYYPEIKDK
RELARELA (p65 homodimer), sequence (Q04206 1-307): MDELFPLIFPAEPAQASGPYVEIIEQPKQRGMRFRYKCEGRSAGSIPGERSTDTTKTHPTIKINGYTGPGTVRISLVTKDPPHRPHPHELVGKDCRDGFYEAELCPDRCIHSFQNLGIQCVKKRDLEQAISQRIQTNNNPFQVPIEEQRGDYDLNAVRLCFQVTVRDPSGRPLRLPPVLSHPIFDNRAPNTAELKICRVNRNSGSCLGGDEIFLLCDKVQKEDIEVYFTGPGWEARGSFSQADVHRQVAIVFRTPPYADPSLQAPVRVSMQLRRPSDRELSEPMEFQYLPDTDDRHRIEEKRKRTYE
RELA (p65) subunit of heterodimer;p50 subunit, sequence (Q04206 1-307, chain 1 of 2): as the sequence (Q04206 1-307) above
RELA (p65) subunit of heterodimer;p50 subunit, sequence (P19838 7-356, chain 2 of 2): as the sequence (P19838 7-356) above

Row | Sequence | binding signal (RELARELA (p65 homodimer)) [z-score] | binding signal (p50p50 homodimer) [z-score] | binding signal (p52p52 homodimer) [z-score] | binding signal [1] [z-score] | binding signal [2] [z-score] | binding signal (RELB subunit;p50 subunit) [z-score] | binding signal (RELB subunit;p52 subunit) [z-score] | binding signal [3] [z-score] | binding signal [4] [z-score]
1 | AAGGTCCCCCC | -0.0871 | 1.12 | 0.844 | 1.52 | 1.1 | 1.51 | 1.74 | 1.34 | 0.964
2 | AAAAACATCCT | -0.23 | -0.94 | -0.575 | -0.766 | -0.82 | -0.865 | -0.741 | -1.09 | -0.784
3 | AAAGGTCCCCT | -0.0302 | 1.09 | 0.848 | 0.65 | 0.742 | 1.05 | 0.989 | 0.669 | 0.512
4 | AAGGATACCCC | 0.0433 | 0.446 | 0.189 | 0.436 | 0.502 | 0.457 | 0.95 | 0.507 | 0.247
5 | AAGTGCCTCCC | -0.0547 | -1.21 | -0.495 | -0.501 | -0.793 | -0.787 | -0.731 | -1.1 | -0.788
6 | CGGGGCACCCC | 0.313 | 0.323 | 1.21 | 0.7 | 1.06 | 0.451 | 1.1 | 0.899 | 1.43
7 | CAATGAATCCC | -0.259 | -0.487 | -0.235 | -0.428 | -0.353 | -0.22 | -0.356 | -0.0958 | -0.345
8 | AAGATCTCCCT | 0.0704 | 1.15 | 0.499 | 0.913 | 0.528 | 1.16 | 1.02 | 0.475 | 0.202
9 | CGAATGTCCCC | 0.531 | 1.1 | 0.861 | 1.09 | 1.07 | 1.07 | 1.17 | 1.01 | 0.868
10 | AGGTTTGTCCC | 1.29 | 0.56 | 0.82 | 0.878 | 0.918 | 0.602 | 0.621 | 0.937 | 0.735
11 | GGAAATGTCCC | 1.93 | 0.902 | 1.14 | 1.27 | 1.05 | 0.938 | 0.986 | 0.9 | 0.975
12 | GAGAATACCCC | 0.964 | 1.14 | 0.914 | 1.24 | 1.18 | 1.05 | 1.31 | 1.03 | 0.996
13 | GAGAGGACCCC | -0.845 | -0.858 | -0.455 | -0.636 | -0.537 | -0.461 | -0.392 | -0.607 | -0.571
14 | CAGTAGCTCCT | -0.468 | -1.98 | -0.806 | -1.09 | -1.13 | -1.24 | -1.1 | -1.72 | -1.02
15 | AGAGATCCCCC | -0.101 | 1.31 | 1.28 | 2.02 | 1.56 | 1.82 | 1.98 | 1.37 | 1.47
16 | GAATAGCTCCC | -0.473 | -0.795 | -0.577 | -0.627 | -0.84 | -0.753 | -0.873 | -1.16 | -0.82
17 | CAATTATCCCC | 0.4 | 1.12 | 1.04 | 1.31 | 1.12 | 1.3 | 1.33 | 1.2 | 0.884
18 | CGGTGCTTCCC | 0.809 | 0.562 | 2.72 | 1.22 | 1.98 | 1.09 | 2.06 | 0.924 | 2.22
19 | CGGGTTATCCC | 1.55 | 0.247 | 1.5 | 0.634 | 0.988 | 0.155 | 0.698 | 0.306 | 0.791
20 | AAGGAACCCCT | -0.469 | 0.961 | 0.532 | 0.281 | 0.861 | 0.479 | 0.874 | 0.215 | 0.603
21 | AAAGGCACCCT | -1.13 | -0.88 | -0.454 | -0.697 | -0.787 | -0.685 | -0.711 | -1.07 | -0.741
22 | GGAAGTTTCCC | 2.98 | 0.874 | 1.24 | 1.47 | 1.22 | 0.959 | 1.03 | 1.36 | 1.15
23 | CGAGTGGTCCC | -0.301 | -0.0725 | -0.0457 | -0.513 | -0.369 | 0.0154 | -0.138 | -0.515 | -0.428
24 | GAAGAGTTCCC | 0.742 | 0.281 | -0.0634 | 0.27 | 0.0483 | 0.132 | -0.0744 | 0.46 | 0.057
25 | AAGTTGATCCC | -0.64 | -0.815 | -0.6 | -0.903 | -0.719 | -0.688 | -0.621 | -1.07 | -0.615
26 | AAAGTCATCCC | -0.416 | -0.925 | -0.412 | -1.01 | -0.716 | -0.587 | -0.628 | -0.836 | -0.699
27 | AAGGGTGCCCT | -1.07 | -1.79 | -0.569 | -1.02 | -0.718 | -0.876 | -0.74 | -1.1 | -0.646
28 | CGATTAACCCT | -0.485 | -0.551 | -0.421 | -0.497 | -0.556 | -0.691 | -0.624 | -0.83 | -0.644
29 | AGGTTGCTCCC | -0.396 | -0.987 | -0.528 | -0.584 | -0.648 | -0.569 | -0.67 | -0.696 | -0.587
30 | CGAGTTTCCCT | 1.14 | 1.12 | 1.17 | 1.16 | 1.16 | 1.04 | 1.42 | 1.07 | 0.975
